Test [1] in a line: NFAT Signaling Pathway (AID 444; active = well fitted curve in either direction with a large enough effect, not every such curve was filed as active;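 note: carbachol stimulus at about its EC50 of 1 µM final; % is set by controls: 0 for no effect and ±100 for the full control effect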). The following applies: Jurkat NFAT-bla M1, carbachol, beta-lactamase ratio, 5 h; at 38 µM (top of the series). Put shortly:
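Read-out: CCF4 FRET ratio (460 nm/530 nm) after 1 h RT dye loading, used for %activity and AC50 from titration series. Cells: Jurkat NFAT-β-lactamase/M1 line, treated with compound plus 1 uM carbachol for 5 h, 37 °C.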

The nature of test [2]: Stat Signaling Pathway (AID 446; active = well fitted curve in either direction with a large enough effect, not every such curve was filed as active;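 note: ME-180 cervical cancer cells given 40 pM IL-6 alongside compound; SIE-controlled beta-lactamase reporter measured as 460/530 nm FRET emission ratio; % is set by controls: 0 for no effect and ±100 for the full control effect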). The following applies: ME-180 (cervical carcinoma) SIE beta-lactamase reporter, IL-6 stimulated, 5 h; at 38 µM (top of the series). The essentials:
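Emission at 460 and 530 nm (excitation 405 nm) reports SIE-controlled beta-lactamase in ME-180 cells. Cells received compound with 40 pM IL-6 for 5 hrs at 37 C; data scaled between 300 pM IL-6 and 125 nM JAK-inhibitor controls.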

Test [3] concerns the target Glucocorticoid receptor (Homo sapiens) (UniProt P04150). Put plainly: GR-GFP Redistribution (AID 450;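 active = compounds whose dose series gives a full or clear partial fitted curve of increased nuclear translocation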; note: potency is the fitted concentration of half-maximal effect). The following applies: U2OS GR-GFP nuclear translocation, laser cytometry, 2 h.
The target is the same in test [4]. The experiment in a line: GR-EFC Redistribution (AID 451; calls by dose curve; note: potency is the fitted concentration of half-maximal effect). The following applies: CHO-K1 GR-EFC translocation, beta-gal luminescence, 2 h. Put shortly:
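Translocation of GR-ED fusion to nuclear EA restores b-gal, read by luminescence after 1 h room-temperature detection. Engineered CHO-K1 biosensor cells, 1,000/well, exposed 2 h at 37 C to titrations up to 46 uM final.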

Test [5] deals with Mitogen-activated protein kinase 10 (Mus musculus) (UniProt Q61831). The experiment in a line: JNK3 AlphaScreen Assay (AID 530; active = well fitted curve in either direction with a large enough effect, not every such curve was filed as active;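 note: kinase came from lysate of stimulated human HepG2 cells; signal reports phosphorylation of biotinylated GST-cJun 1-79 at Ser73 with 10 µM ATP; % is set by controls: 0 for no effect and ±100 for the full control effect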). The essentials:
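qHTS titrations with 15 min compound pre-incubation before adding ATP (10 uM final). Read-out: AlphaScreen of Ser73-phosphorylated biotin-GST-cJun using HepG2 lysate JNK3 activated by IL-1β and TNFα.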

Test [6] has as its target 3',5'-cyclic-AMP phosphodiesterase 4B (Homo sapiens) (UniProt Q07343). Put plainly: qHTS Assay for Inhibitors of PDE-IV (AID 607; active = well fitted activation curve with a large enough effect in the main read-out, with a control signal flat, not every such curve was filed as active; note: % of control where 0% means no effect). Put shortly:
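The readout is membrane depolarisation from a cAMP-sensing CNG channel, detected with a potential dye at ex 535/em 590. Cells were HEK293-derived (endogenous PDE-IV) at 1000 cells/well, titrated up to 22.9 uM final.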
A general note: Quantitative high-throughput screening tests each substance at several concentrations.

Test [7] concerns the target Guanine nucleotide-binding protein G(i) subunit alpha-1 (Homo sapiens) (UniProt P63096). The experiment in a line: qHTS Assay for Inhibitors of RGS12 GoLoco Motif Activity (Green Fluorophore) (AID 879).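 Note: 0% = labeled peptide with Gαi1 and full inhibition = labeled peptide alone without protein; negative values mean loss of peptide binding seen as reduced polarization.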 The essentials: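 A drop in FITC polarization marked displacement of the FITC-tagged RGS12 GoLoco peptide (10 nM) from Gαi1 (50 nM). Compounds were incubated 10 min at room temperature in Tris pH 7.5 buffer containing 150 mM NaCl, 0.1 mM GDP and 0.05% NP40; unlabeled peptide titration served as control.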

The target of test [8] is Cytochrome P450 2C9 (Homo sapiens) (UniProt P11712). The experiment in a line: qHTS Assay for Inhibitors and Substrates of Cytochrome P450 2C9 (AID 883). Note: potency is the fitted concentration of half-maximal effect; nearly all actives have a fitted effect of over 60% in size. Put shortly:
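Turnover of Luciferin-H (100uM, KM) by 10nM human CYP2C9 was measured over 60 min at 37C with NADPH regeneration; inhibitors and some substrates reduce luminescence. Data normalized to sulphaphenazole 57uM.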

For test [9], the target named is Pyruvate kinase (Leishmania mexicana) (UniProt Q27686). Put plainly: qHTS Validation Assay for Inhibitors of Leishmania Mexicana Pyruvate Kinase (AID 945).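 Note: 0% = DMSO only neutral control wells.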 Put shortly:
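qHTS eight-point titrations against 0.2 nM LmPYK (E451W) in imidazole buffer pH 7.2 with 0.5 mM PEP, 0.1 mM ADP; 1 h, room temperature. Readout: PKLight luminescence, normalized to neutral DMSO wells.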

Test [10] deals with Alpha-galactosidase A (Homo sapiens) (UniProt P06280). The experiment in a line: Counterscreen for Glucocerebrosidase Inhibitors: qHTS Assay for Human alpha-Galactosidase at pH 4.5 (AID 992). Note: 0% is about no effect. The essentials:
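Fluorogenic 4-MU alpha-D-galactoside (80 uM) hydrolysis, 2 nM enzyme, pH 4.5 citrate buffer + 0.005% Tween-20; 20 min RT; NaOH/glycine pH 10 stop; Ex365/Em440. Compounds titrated 0.7 nM–77 uM; Hill-equation AC50.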
On the technique in general: Counterscreens check selectivity or assay interference.

Test [11] concerns the target alpha-glucosidase (Oryza sativa, rice) (UniProt Q653V4). The experiment in a line: Counterscreen for Glucocerebrosidase Inhibitors: qHTS Assay for Rice alpha-Glucosidase at pH 5.0 (AID 997).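 Note: 0% = full activity with enzyme and -100% = basal without enzyme.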 Put shortly: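 Endpoint fluorogenic assay at pH 5.0: compounds (0.7 nM to 77 uM) titrated against 4 nM rice enzyme and 400 uM 4-MU-alpha-glucoside for 20 min at room temperature; NaOH/glycine stop, read ex 365/em 440 nm, Hill-fitted AC50.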

The nature of test [12]: Validation of Assay for Modulators of Lamin A Splicing (AID 1459; active = well fitted curve in the direction sought with a large enough effect in the signal ratio; the % refers to the signal ratio;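 note: cells exposed to compound for two days before reading; 0% is about no effect; ratio rise marks activators and ratio drop marks inhibitors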). Put shortly:
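HeLa S3 lamin A-EGFP/DsRed2 stable clone, 600 cells/well, Opti-MEM 2% FBS; compounds by pin tool; 48 hrs, 37 °C/5% CO2; Acumen 488 nm scan, objects 10-100 um; GFP/RFP intensity ratio.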

A short description of test [13]: qHTS Assay for Lipid Storage Modulators (AID 1519; calls by dose curve). The following applies: Drosophila S3 cells, BODIPY lipid droplet/cell ratio, laser cytometry, cells loaded with oleic acid. The essentials:
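Cells seeded at 5,000 per well were treated with compounds over a concentration series and loaded with oleic acid (400 uM, as added). Lipid droplet fluorescence (488 nm excitation, 500-530 nm channel) was read by laser-scanning cytometry and normalized to 20 uM Triacsin C.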

In test [14] the target is DNA repair nuclease/redox regulator APEX1 (Homo sapiens) (UniProt P27695). The experiment in a line: qHTS Validation Assay for Inhibitors of the Human Apurinic/apyrimidinic Endonuclease 1 (APE1) (AID 1705;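 note: TAMRA fluorescence gain over two minutes as APE1 cuts a quenched THF abasic duplex; % is set by controls: 0 for no effect and ±100 for the full control effect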). Put shortly: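 qHTS, 1536-well. APE1 + cpd 15 min RT → 50 nM TAMRA/BHQ-2 THF-abasic dsDNA substrate → kinetic fluorescence, 3 reads/60 s; delta(read3−read1) = reaction progress. No-enzyme buffer = negative control.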

Test [15] can be described thus: Counterscreen for APE1 Inhibitors: Fluorescent Dye Displacement Validation Assay (AID 1707).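 Note: plate controls were ThO with dsDNA and no compound for no effect and ThO without dsDNA for full effect.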 The essentials: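 Endpoint fluorescence read at 480 nm excitation / 540 nm emission; DNA-binding compounds lower signal by displacing 250 nM Thiazole Orange from 50 nM dsDNA containing a tetrahydrofuran abasic site, Tris-HCl pH7.5 buffer with NaCl and MgCl2.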
For test [16], the target named is Endonuclease 4 (Escherichia coli (strain K12)) (UniProt P0A6C1). Put plainly: Counterscreen for APE1 Inhibitors: qHTS Validation Assay for Inhibitors of Endonuclease IV (AID 1708). Note: % is set by controls: 0 for no effect and ±100 for the full control effect. Put shortly: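 Incision of a double-stranded 50 nM TAMRA/BHQ-2 abasic substrate was followed kinetically (525/598 nm, reads every 60 s) after 15 min enzyme–compound preincubation with 2 nM EndoIV in pH 7.5 Tris buffer with MgCl2, DTT and Tween-20; concentration-response format.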

The record followed here is PubChem BioAssay (NCATS).

Molecules are shown by their SMILES. Inconclusive results are not listed. The source made the active and inactive calls. Unless noted, calls come from the whole dose curve; as a rule, active = well fitted curve in the direction sought with a large enough effect; inconclusive = small, poorly fitted or top-dose-only effect, or another doubt; inactive = no such curve, though single readings can be large; an effect the other way counts as inactive or inconclusive.

Chain of Glucocorticoid receptor (Homo sapiens) (P04150 whole entry, looked up): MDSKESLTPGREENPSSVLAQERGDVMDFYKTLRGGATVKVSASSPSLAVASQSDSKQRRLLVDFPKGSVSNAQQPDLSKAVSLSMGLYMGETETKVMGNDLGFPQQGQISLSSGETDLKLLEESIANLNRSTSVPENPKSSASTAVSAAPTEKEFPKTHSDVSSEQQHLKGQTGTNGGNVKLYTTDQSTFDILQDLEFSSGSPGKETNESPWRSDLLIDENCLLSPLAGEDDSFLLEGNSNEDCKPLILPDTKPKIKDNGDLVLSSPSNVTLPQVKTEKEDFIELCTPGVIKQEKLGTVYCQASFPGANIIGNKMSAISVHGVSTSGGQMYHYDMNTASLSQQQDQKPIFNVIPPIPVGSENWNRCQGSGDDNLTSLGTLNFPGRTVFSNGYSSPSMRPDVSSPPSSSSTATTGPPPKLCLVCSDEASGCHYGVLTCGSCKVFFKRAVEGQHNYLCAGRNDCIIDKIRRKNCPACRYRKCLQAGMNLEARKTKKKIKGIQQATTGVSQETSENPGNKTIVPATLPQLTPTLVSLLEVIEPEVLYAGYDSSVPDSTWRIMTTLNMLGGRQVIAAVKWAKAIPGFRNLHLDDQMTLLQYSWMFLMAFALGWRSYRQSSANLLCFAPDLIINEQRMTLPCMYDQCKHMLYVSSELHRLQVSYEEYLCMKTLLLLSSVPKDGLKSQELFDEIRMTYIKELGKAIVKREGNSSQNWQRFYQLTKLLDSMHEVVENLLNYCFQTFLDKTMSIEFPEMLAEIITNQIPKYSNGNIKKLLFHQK
Chain of 3',5'-cyclic-AMP phosphodiesterase 4B (Homo sapiens) (Q07343 whole entry, looked up): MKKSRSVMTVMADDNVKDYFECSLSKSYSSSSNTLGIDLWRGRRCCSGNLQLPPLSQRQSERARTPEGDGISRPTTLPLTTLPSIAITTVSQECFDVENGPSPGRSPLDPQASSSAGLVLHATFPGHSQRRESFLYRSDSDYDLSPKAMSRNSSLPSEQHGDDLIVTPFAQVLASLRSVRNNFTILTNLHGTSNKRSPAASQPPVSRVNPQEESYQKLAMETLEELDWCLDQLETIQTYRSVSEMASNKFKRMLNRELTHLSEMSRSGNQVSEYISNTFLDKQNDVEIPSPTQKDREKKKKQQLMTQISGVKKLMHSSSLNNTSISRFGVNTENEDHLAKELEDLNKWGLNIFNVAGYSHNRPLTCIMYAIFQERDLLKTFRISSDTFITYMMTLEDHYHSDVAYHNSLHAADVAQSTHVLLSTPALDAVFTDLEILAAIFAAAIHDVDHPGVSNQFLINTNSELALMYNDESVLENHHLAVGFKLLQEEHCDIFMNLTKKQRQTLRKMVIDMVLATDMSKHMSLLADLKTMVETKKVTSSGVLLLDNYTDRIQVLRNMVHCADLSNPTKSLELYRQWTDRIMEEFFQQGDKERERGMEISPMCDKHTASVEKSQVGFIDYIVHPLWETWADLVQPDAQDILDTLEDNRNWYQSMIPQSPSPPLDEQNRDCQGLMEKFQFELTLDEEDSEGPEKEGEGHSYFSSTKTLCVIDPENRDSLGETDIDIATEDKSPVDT
Chain of Guanine nucleotide-binding protein G(i) subunit alpha-1 (Homo sapiens) (P63096 whole entry, looked up): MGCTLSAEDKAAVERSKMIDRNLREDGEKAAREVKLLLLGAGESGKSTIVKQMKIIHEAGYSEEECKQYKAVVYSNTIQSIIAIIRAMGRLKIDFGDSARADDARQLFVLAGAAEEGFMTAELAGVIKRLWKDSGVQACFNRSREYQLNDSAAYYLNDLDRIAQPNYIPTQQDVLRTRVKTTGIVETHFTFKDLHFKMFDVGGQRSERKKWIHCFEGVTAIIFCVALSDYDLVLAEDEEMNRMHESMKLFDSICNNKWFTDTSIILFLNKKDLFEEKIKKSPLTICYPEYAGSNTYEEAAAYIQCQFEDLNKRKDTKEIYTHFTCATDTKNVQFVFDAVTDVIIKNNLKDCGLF
Chain of Alpha-galactosidase A (Homo sapiens) (P06280 whole entry, looked up): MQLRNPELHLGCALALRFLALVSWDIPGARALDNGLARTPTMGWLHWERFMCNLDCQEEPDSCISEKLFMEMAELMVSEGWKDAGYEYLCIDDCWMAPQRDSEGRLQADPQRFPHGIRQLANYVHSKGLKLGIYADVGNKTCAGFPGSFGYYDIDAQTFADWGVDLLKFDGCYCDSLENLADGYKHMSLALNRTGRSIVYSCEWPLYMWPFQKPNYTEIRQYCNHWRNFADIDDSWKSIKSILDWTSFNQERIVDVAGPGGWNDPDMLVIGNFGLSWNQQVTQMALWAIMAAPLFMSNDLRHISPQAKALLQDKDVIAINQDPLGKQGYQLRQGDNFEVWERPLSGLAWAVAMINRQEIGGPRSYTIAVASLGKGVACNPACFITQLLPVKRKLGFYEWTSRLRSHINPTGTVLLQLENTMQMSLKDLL
Chain of DNA repair nuclease/redox regulator APEX1 (Homo sapiens) (P27695 whole entry, looked up): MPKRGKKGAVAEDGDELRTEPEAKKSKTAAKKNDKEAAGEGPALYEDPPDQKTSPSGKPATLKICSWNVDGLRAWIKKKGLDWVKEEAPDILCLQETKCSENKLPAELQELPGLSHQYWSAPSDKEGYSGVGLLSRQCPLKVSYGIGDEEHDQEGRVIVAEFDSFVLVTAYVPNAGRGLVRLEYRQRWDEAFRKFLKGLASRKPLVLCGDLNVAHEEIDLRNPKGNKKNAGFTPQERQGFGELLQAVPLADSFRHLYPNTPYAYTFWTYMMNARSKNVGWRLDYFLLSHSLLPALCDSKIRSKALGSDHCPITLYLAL
Chain of Cytochrome P450 2C9 (Homo sapiens) (P11712 whole entry, looked up): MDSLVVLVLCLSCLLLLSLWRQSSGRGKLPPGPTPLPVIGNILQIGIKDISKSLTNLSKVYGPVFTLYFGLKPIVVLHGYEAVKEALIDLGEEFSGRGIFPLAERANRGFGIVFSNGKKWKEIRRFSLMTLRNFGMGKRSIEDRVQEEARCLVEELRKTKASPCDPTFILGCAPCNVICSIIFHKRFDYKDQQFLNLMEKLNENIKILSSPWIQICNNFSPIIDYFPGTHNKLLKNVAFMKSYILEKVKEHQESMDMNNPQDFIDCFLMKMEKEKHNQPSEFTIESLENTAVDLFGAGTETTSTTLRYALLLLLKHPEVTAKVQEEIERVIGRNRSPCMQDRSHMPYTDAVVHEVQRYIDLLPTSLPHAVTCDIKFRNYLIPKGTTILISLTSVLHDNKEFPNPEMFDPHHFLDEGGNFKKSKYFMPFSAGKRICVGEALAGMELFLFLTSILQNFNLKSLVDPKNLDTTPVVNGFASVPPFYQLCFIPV
Chain of Pyruvate kinase (Leishmania mexicana) (Q27686 2-499 E452W): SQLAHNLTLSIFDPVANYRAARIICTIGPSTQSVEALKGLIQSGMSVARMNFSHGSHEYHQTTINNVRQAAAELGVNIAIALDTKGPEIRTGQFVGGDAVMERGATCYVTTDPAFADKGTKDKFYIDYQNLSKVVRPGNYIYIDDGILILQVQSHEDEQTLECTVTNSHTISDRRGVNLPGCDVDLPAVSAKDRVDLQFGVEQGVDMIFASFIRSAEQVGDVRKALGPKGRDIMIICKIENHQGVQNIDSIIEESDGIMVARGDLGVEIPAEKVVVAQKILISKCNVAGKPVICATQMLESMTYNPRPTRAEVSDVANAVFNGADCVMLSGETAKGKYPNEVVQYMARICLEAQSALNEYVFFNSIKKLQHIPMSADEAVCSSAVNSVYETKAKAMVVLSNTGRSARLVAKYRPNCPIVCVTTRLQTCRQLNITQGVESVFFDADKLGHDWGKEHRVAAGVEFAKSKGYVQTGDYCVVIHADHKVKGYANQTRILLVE

As to `O=C(OCCN1CCCCC1)c1c[nH]c2ccccc12`, the figures for the activity change, negative = inhibition in test [1] and in test [13] (at 57.5 µM (top of the series)) were -11% (inactive) and -1.63% (inactive), respectively. The activity, negative = inhibition in test [2] is -6.33% (inactive). Besides, the Potency in test [3] is > 46 µM (inactive); in test [4] it was > 46 µM (inactive); in [8], 2 µM (active). Also, the Potency entry in [5], in test [6], in test [9], in [14], in test [15] and in [16] was “inactive” in each case. In addition, the outcome in [7], in [10], in test [11] and in test [12] was inactive. The max response in test [13] (measured here: cell count channel max response) is -19.5%; in test [13] (measured here: lipid channel max response) it was -30.4%.
